The record followed here is ChEMBL document CHEMBL1961873, “Compounds: GSK PKIS; Assays: Nanosyn kinase panel” (2012).

Test [1] addresses RAC-alpha serine/threonine-protein kinase (Homo sapiens) (UniProt P31749). As to conditions: at 0.1 µM.
Test [2] has the same target. The conditions noted are these: at 1 µM.
Test [3] deals with RAC-beta serine/threonine-protein kinase (Homo sapiens) (UniProt P31751). As to conditions: at 0.1 µM.
For test [4] the target is unchanged. The conditions noted are these: at 1 µM.
For test [5], the target named is RAC-gamma serine/threonine-protein kinase (Homo sapiens) (UniProt Q9Y243). As to conditions: at 0.1 µM.
For test [6] the target is unchanged. As to conditions: at 1 µM.
Test [7] concerns the target G protein-coupled receptor kinase 6 (Homo sapiens) (UniProt P43250). The conditions noted are these: at 0.1 µM.
For test [8] the target is unchanged. The conditions noted are these: at 1 µM.
In test [9] the target is T1, Rhodopsin kinase GRK7 (Homo sapiens) (UniProt Q8WTQ7).
T1 sequence (whole entry): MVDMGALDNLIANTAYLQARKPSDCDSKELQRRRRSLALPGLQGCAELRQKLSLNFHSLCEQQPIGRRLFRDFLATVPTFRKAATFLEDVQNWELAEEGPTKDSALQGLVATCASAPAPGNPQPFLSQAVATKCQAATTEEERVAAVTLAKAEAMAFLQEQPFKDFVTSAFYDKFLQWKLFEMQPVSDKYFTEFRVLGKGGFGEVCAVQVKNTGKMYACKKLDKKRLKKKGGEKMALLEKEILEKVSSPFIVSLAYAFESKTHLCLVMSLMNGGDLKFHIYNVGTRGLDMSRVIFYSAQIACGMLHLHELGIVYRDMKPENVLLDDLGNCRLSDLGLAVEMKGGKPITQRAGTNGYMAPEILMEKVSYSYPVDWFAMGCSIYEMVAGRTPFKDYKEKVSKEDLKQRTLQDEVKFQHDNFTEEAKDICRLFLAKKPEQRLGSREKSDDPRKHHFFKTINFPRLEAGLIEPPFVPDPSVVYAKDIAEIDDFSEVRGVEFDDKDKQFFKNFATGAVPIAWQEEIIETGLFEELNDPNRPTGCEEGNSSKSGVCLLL
The conditions noted are these: at 0.1 µM.

For test [10], the target named is T1, Rhodopsin kinase GRK7 (Homo sapiens). As to conditions: at 1 µM.
Test [11] concerns the target Serine/threonine-protein kinase MRCK alpha (Homo sapiens) (UniProt Q5VT25). The conditions noted are these: at 0.1 µM.
Test [12] shares this target. As to conditions: at 1 µM.
Test [13] addresses Serine/threonine-protein kinase MRCK beta (Homo sapiens) (UniProt Q9Y5S2). The conditions noted are these: at 0.1 µM.
Test [14] shares this target. As to conditions: at 1 µM.
Test [15] concerns the target Ribosomal protein S6 kinase alpha-5 (Homo sapiens) (UniProt O75582). As to conditions: at 0.1 µM.
The target is the same in test [16]. The conditions noted are these: at 1 µM.
The target of test [17] is Ribosomal protein S6 kinase alpha-4 (Homo sapiens) (UniProt O75676). As to conditions: at 0.1 µM.
For test [18] the target is unchanged. As to conditions: at 1 µM.
In test [19] the target is Ribosomal protein S6 kinase beta-1 (Homo sapiens) (UniProt P23443). As to conditions: at 0.1 µM.
The target is the same in test [20]. The conditions noted are these: at 1 µM.

Chain of Ribosomal protein S6 kinase beta-1 (Homo sapiens) (P23443 whole entry, looked up): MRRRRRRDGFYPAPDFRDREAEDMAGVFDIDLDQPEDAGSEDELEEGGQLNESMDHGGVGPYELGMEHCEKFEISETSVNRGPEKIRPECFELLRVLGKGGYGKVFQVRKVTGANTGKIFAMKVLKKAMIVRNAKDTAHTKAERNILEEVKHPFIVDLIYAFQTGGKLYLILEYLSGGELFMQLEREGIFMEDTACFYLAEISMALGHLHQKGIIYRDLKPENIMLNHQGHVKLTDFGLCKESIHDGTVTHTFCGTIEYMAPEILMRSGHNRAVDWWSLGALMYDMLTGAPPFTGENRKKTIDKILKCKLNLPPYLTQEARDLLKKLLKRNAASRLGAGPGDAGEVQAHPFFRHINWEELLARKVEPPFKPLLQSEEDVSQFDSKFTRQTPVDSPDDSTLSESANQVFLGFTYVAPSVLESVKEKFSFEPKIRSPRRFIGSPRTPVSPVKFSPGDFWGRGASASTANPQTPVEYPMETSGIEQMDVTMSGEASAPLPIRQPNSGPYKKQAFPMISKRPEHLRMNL
Chain of Ribosomal protein S6 kinase alpha-5 (Homo sapiens) (O75582 whole entry, looked up): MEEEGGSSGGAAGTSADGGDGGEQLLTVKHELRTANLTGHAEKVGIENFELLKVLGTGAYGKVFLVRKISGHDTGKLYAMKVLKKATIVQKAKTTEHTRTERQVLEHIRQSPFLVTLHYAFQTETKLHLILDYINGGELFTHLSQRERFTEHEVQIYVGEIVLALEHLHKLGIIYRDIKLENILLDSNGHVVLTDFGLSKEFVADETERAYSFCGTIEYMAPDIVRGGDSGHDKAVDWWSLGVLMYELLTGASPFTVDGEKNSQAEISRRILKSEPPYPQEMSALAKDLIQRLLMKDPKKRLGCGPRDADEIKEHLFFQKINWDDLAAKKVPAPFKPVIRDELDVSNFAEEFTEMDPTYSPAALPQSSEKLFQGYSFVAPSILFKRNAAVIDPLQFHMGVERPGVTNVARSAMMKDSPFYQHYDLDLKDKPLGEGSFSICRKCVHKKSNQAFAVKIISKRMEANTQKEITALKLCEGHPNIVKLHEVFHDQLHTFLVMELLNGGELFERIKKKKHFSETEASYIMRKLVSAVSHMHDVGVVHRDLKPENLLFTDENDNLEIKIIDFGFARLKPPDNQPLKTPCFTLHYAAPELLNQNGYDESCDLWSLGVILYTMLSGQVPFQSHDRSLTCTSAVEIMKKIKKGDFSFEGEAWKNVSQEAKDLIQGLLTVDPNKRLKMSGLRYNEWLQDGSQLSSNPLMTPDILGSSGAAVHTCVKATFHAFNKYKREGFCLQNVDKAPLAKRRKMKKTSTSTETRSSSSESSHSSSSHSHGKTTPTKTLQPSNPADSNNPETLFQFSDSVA
Chain of Ribosomal protein S6 kinase alpha-4 (Homo sapiens) (O75676 whole entry, looked up): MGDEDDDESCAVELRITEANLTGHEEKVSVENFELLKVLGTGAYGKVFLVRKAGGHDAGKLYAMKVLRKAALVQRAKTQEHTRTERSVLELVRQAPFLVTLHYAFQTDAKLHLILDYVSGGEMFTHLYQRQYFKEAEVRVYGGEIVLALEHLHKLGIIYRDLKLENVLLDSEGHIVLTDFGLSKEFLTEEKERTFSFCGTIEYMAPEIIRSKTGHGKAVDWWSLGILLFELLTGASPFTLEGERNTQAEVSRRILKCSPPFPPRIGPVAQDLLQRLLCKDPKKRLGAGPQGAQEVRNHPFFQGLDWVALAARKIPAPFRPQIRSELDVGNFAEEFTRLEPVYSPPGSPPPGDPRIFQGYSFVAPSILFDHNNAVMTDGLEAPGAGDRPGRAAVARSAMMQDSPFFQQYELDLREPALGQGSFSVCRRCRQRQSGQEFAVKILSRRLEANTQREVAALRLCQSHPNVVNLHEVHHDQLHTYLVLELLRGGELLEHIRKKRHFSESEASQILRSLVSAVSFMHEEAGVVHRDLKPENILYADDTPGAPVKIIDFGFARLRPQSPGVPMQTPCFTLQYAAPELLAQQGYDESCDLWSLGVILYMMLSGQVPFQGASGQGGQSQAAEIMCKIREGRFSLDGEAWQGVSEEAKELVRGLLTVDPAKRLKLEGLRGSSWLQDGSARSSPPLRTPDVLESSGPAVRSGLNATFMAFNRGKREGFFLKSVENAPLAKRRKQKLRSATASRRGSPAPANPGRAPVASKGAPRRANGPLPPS
Chain of RAC-gamma serine/threonine-protein kinase (Homo sapiens) (Q9Y243 whole entry): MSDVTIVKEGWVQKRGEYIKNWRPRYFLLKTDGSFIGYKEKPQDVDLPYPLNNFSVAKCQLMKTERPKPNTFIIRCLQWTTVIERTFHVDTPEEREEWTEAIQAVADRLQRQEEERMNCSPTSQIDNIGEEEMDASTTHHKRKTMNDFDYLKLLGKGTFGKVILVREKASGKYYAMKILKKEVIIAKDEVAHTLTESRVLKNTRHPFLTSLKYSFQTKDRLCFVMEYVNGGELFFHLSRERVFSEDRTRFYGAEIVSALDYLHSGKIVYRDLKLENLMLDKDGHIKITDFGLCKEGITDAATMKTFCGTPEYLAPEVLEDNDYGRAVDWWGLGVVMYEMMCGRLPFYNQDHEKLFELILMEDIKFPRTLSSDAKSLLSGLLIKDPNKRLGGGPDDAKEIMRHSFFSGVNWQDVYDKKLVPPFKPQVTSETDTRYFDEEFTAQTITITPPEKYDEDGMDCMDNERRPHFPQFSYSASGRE
Chain of RAC-beta serine/threonine-protein kinase (Homo sapiens) (P31751 whole entry): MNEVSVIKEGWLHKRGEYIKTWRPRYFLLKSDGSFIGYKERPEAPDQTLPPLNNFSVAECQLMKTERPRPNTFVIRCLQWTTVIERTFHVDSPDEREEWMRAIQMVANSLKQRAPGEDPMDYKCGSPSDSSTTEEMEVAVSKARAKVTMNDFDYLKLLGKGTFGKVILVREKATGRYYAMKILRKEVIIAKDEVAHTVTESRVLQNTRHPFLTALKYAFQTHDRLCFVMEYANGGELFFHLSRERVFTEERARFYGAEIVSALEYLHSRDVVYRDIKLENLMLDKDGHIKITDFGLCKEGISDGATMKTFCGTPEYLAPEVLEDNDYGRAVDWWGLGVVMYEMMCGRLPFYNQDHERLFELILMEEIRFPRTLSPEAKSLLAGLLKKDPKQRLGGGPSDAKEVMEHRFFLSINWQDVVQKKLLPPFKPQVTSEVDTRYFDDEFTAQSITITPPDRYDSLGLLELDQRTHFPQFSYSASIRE
Chain of G protein-coupled receptor kinase 6 (Homo sapiens) (P43250 whole entry, looked up): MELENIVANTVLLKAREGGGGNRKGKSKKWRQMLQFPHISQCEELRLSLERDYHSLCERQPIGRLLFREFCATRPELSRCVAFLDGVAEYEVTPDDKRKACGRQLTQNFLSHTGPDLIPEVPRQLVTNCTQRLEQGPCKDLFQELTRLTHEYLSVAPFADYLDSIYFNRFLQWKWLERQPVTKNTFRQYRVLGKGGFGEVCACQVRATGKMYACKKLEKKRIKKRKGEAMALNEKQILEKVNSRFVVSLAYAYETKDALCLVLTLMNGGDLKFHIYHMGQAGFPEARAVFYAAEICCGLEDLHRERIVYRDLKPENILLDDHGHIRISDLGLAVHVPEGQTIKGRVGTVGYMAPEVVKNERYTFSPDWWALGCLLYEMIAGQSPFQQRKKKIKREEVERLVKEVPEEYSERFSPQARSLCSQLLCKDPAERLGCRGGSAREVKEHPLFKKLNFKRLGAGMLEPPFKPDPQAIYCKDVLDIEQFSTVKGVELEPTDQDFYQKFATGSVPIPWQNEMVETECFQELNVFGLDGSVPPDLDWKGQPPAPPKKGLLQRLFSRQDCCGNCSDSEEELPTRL
Chain of RAC-alpha serine/threonine-protein kinase (Homo sapiens) (P31749 whole entry): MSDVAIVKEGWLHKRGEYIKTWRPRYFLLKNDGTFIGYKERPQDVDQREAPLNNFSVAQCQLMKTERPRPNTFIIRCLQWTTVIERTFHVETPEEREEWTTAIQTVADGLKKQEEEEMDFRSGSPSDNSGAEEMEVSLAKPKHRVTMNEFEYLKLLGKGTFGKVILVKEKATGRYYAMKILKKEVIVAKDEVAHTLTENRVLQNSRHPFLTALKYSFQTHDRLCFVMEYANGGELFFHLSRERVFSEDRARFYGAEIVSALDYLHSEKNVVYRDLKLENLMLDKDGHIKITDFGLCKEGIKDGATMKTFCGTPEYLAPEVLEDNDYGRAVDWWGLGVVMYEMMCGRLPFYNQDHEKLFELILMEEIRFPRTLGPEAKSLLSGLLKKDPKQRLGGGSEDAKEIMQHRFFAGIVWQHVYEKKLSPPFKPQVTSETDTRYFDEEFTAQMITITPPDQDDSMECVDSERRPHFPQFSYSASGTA

With `CN1CCN(CCCNc2nc3ccc(Oc4ccc(NC(=O)Nc5cc(C(F)(F)F)ccc5F)cc4)cc3[nH]2)CC1`, the inhibition was -3.71% in [1]; -3.59% in test [2]; -3.19% in test [3]; -0.85% in test [4]; -3.05% in test [5]; -2.98% in [6]. Besides, the inhibition in [7] is 0.32%; in test [8], -5.54%; in [9] it was 1.12%; in test [10], -3.95%; in [11] it was 1.76%; in test [12], -0.74%. Further, the inhibition in test [13] was 2.45%; in [14], 2.84%; in test [15] it was 1.13%; in test [16] it was -0.08%; in [17], 1.93%; in [18] it was 2.99%. Also, the inhibition was 1.14% in test [19] and 4.19% in test [20].

Turning to `COc1cc2ncn(-c3cc(OCc4ccccc4C(F)(F)F)c(C(C)=O)s3)c2cc1OC`, the inhibition in [1] stood at 0.53%; in [2], 1.82%; in [3], 0.85%; in test [4], 1.16%; in test [5], 0.29%; in test [6], 1.31%. Besides, the inhibition in test [7] was -0.96%; in test [8] it was 0.01%; in test [9], 4.7%; in test [10] it was 1.62%; in test [11], -2.12%; in test [12], 1.84%. The inhibition is 0.33% in test [13]; 0.86% in test [14]; 1.02% in [15]; -0.03% in test [16]; 1.45% in [17]; 3.01% in [18]. Moreover, the inhibition amounted to 0.79% in [19] and 0.12% in [20].

As to `Fc1ccc(-c2ncn(CCCN3CCOCC3)c2-c2ccncc2)cc1`, the inhibition in test [1] was 0.28%; in [2] it was -0.27%; in test [3] it was 0.74%; in [4], 0.26%; in test [5] it was -0.68%; in test [6], 1.2%. In addition, the inhibition is -3.25% in test [7]; -1.04% in [8]; -1.98% in test [9]; 3.1% in test [10]; 1.19% in test [11]; 1.33% in test [12]. Besides, the inhibition is 0.96% in test [13]; 2.08% in test [14]; 0.01% in test [15]; -0.79% in [16]; 0.3% in test [17]; 0.33% in test [18]. In addition, the values for the inhibition in test [19] and in test [20] were 0.29% and -0.43%, respectively.

Consider `Cc1ccc(C(=O)NC(C)C)cc1-c1ccc(C(=O)NCC2CC2)cc1`, for which the inhibition was -2.54% in test [1]; -2.49% in test [2]; -4.74% in test [3]; -3% in test [4]; -3.94% in test [5]; -1.32% in test [6]. Also, the inhibition in test [7] was -3.15%; in test [8], -2.12%; in test [9], -1.17%; in test [10], -7.32%; in [11], 0.02%; in [12] it was -2.08%. Also, the inhibition is 0.15% in test [13]; 0.39% in [14]; -3.69% in [15]; -3.9% in test [16]; -1.65% in [17]; -2.17% in test [18]. Also, the results for the inhibition in [19] and in [20] were -2.1% and -2.29%, respectively.

On to `CN(C)c1ccc2c(c1)/C(=C/Nc1ccc(S(N)(=O)=O)cc1)C(=O)N2`, for which the inhibition was 0.14% in test [1]; -0.46% in test [2]; 0.75% in test [3]; 1.06% in [4]; 2.06% in test [5]; 1.85% in [6]. Also, the inhibition is 3.15% in test [7]; 5.15% in test [8]; 0.97% in test [9]; 8.73% in [10]; 0.22% in test [11]; 4.01% in test [12]. In addition, the inhibition in [13] was determined as 1.12%; in [14], 2.85%; in [15], 3.06%; in test [16], 4.05%; in test [17] it was 1.96%; in [18], 3.55%. Also, the inhibition in test [19] was 0.19%; in test [20], 3.09%.

For `Nc1nccc(-c2c(-c3ccc(F)cc3)ncn2C2CCC(O)CC2)n1` (stereo not given), the inhibition in [1] was -1.5%; in test [2], -1.14%; in test [3], -2.08%; in [4], -1.44%; in test [5], -1.82%; in [6] it was 0.5%. For the same molecule, the inhibition in test [7] is 1.78%; in test [8] it was -1.92%; in test [9], -3.24%; in [10], -1.89%; in test [11], -0.25%; in test [12], -0.81%. Besides, the inhibition in test [13] is 0.88%; in test [14] it was 0.56%; in test [15] it was -1.03%; in test [16], -0.24%; in test [17], -1.62%; in test [18] it was -0.73%. In addition, the inhibition in [19] was -1.59%; in test [20], -1.84%.

`CCN(CC)Cc1ccc(Nc2nccc(-c3cnn4ncccc34)n2)cc1`: the inhibition is -2.02% in test [1]; -1.93% in test [2]; -2.76% in test [3]; -2.22% in [4]; -1.29% in [5]; -1.26% in test [6]. Further, the inhibition in test [7] was found to be 2.33%; in [8] it was 1.08%; in [9] it was 10.6%; in [10], 3.71%; in test [11], 2.38%; in [12], 4.32%. The inhibition amounted to 0.71% in test [13]; 4.53% in test [14]; 0.66% in [15]; 2.51% in test [16]; 2.43% in test [17]; 7.32% in [18]. Moreover, the inhibition in [19] came to 1.81%; in test [20] it was 7.85%.
